Experimental data from PubChem BioAssay (NCATS).
Results filed as inconclusive are left out. Calls of active or inactive are those of the source. Unless noted, the call rests on the fitted dose curve; in most records, active means well fitted curve in the direction sought with a large enough effect; inconclusive means small, poorly fitted or top-dose-only effect, or another doubt; inactive means no such curve, though single readings can be large; an effect the other way counts as inactive or inconclusive.

Assays:
[1] = qHTS assay for small molecule agonists of the antioxidant response element (ARE) signaling pathway measured by Nrf2-dependant transcriptional activity - cell viability counter screen (AID 720653; active means well fitted curve in the direction sought with a large enough effect in the repeat runs; an effect the other way counts as inactive or inconclusive; further: on the % scale 0 is the no-effect control and ±100 the full control effect); settings: ARE-bla HepG2 viability, CellTiter-Glo ATP luminescence, 16 h; max response: hits give low values
Procedure, shortened: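 Cytotoxicity counter screen: intracellular ATP quantified by CellTiter-Glo luminescence in the same ARE-bla HepG2 plates, after 16 h compound exposure and a 2 h beta-lactamase substrate step.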

[2] = qHTS assay for cell viability of the p53RE-bla HCT-116 cell line (AID 743292); further: on the % scale 0 is the no-effect control and ±100 the full control effect; nearly all actives have a fitted effect of over 55% in size
Procedure, shortened: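 ATP-based luminescent viability (CellTiter-Glo, 30 min RT) after 16 h compound treatment at 37 C of p53RE-bla HCT-116 cells, seeded at 4,000 cells/well and rested 5 h before dosing.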

[3] = qHTS assay for small molecule activators of the human pregnane X receptor (PXR) signaling pathway (AID 720659; call rule not given here; further: 0% is about no effect)

N[C@@H](Cc1ccccc1)C(=O)O
inactive: max response [1] -5.99% | Potency [2] | outcome [3]
